Records with an inconclusive call do not appear. For part of these data: Potency and affinity values are given separately. Active and inactive are the calls of the source.
Key:
[1] = Ebola virus entry assay, blue channel fluorescence
[2] = Ebola virus entry assay, green fluorescence channel
[3] = Ebola virus entry assay, ratio channel readout
[4] = Ebola virus entry assay, blue channel fluorescence; remark: listed apart in the source
[5] = Ebola virus entry reporter assay, green channel fluorescence
[6] = Ebola virus entry cell assay, ratio channel
[7] = Ebola virus entry assay, green channel fluorescence
[8] = Ebola virus entry assay, reporter ratio channel; AC50: Channel type: primary unless noted; outcome: Channel type: primary unless noted
[9] = Ebola virus entry assay, blue channel (ratio component)
[10] = qHTS Assay for Identifying Gametocytocidal Compounds (AID 743244; active = well fitted curve in the direction sought with a large enough effect;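 also: % is scaled to controls: 0 for no effect and ±100 for the full control effect; actives lower the fluorescent signal which means gametocytes are killed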); conditions: P. falciparum 3D7 stage III-V gametocytes, alamarBlue, 72 h; max response: active compounds read low
Method in brief: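 3D7 gametocytes, stages III–V, 20,000/well; cpd 72 h, 37 °C/5% CO2; + alamarBlue 24 h; fluor. Ex 525/Em 598.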

CC(C)CN(C[C@@H](O)[C@H](Cc1ccccc1)NC(=O)O[C@@H]1CCOC1)S(=O)(=O)c1ccc(N)cc1
inactive: outcome [1] | outcome [2] | outcome [3] | outcome [4] | outcome [5] | outcome [6]

CNC(C)[C@@H]1CC[C@@H](N)[C@@H](O[C@H]2[C@H](O)[C@@H](O[C@H]3OC[C@](C)(O)[C@H](NC)[C@H]3O)[C@H](N)C[C@@H]2N)O1 (stereo not given in full)
inactive: outcome [1] | outcome [2] | outcome [3] | outcome [4] | outcome [5] | outcome [6]

CCC[C@@]1(CCc2ccccc2)CC(O)=C([C@H](CC)c2cccc(NS(=O)(=O)c3ccc(C(F)(F)F)cn3)c2)C(=O)O1
inactive: outcome [1] | outcome [2] | outcome [3] | outcome [4] | outcome [5] | outcome [6]

CCN(CC)C(=O)[C@]1(c2ccccc2)C[C@@H]1CN
inactive: outcome [1] | outcome [2] | outcome [3] | outcome [4] | outcome [5] | outcome [6]

Cn1nnc2c(C(N)=O)ncn2c1=O
inactive: outcome [1] | outcome [2] | outcome [3] | outcome [7] | outcome [4] | outcome [8] | outcome [9] | outcome [6]

CC(CCc1ccc(O)cc1)NCCc1ccc(O)c(O)c1 (stereo not given)
inactive: outcome [1] | outcome [2] | outcome [3] | outcome [7] | outcome [4] | outcome [8] | outcome [9] | outcome [5] | outcome [6]

CCOC(=O)[C@H](CCc1ccccc1)N[C@H]1CCCN2CCC[C@@H](C(=O)O)N2C1=O
inactive: outcome [1] | outcome [2] | outcome [3] | outcome [4] | outcome [5] | outcome [6]

CCCCCCCN(CC)CCCC(O)c1ccc(NS(C)(=O)=O)cc1 (stereo not given)
inactive: outcome [1] | outcome [2] | outcome [3] | outcome [4] | outcome [5] | outcome [6]

CO[C@@]1(NC(=O)C2SC(=C(C(N)=O)C(=O)O)S2)C(=O)N2C(C(=O)O)=C(CSc3nnnn3C)CS[C@@H]21 (stereo not given in full)
inactive: outcome [1] | outcome [2] | outcome [3] | outcome [4] | outcome [5] | outcome [6]

CN1[C@@H]2CCC[C@@H]1CC(NC(=O)c1nn(C)c3ccccc13)C2 (stereo not given in full)
inactive: outcome [1] | outcome [2] | outcome [3] | outcome [4] | outcome [5] | outcome [6]

CC(C)(O/N=C(\C(=O)N[C@@H]1C(=O)N2C(C(=O)[O-])=C(C[n+]3ccccc3)CS[C@H]12)c1csc(N)n1)C(=O)O
inactive: outcome [1] | outcome [2] | outcome [3] | outcome [4] | outcome [5] | outcome [6]

NC(N)=Nc1nc(CSCC/C(N)=N/S(N)(=O)=O)cs1
inactive: outcome [1] | outcome [2] | outcome [3] | outcome [7] | outcome [4] | outcome [8] | outcome [9] | outcome [6]

C=C1[C@H](CO)[C@@H](O)C[C@@H]1n1cnc2c(=O)[nH]c(N)nc21
inactive: outcome [1] | outcome [2] | outcome [3] | outcome [4] | outcome [5] | outcome [6]

CN[C@@H]1[C@H](O[C@H]2[C@H](O[C@H]3[C@H](O)[C@@H](O)[C@H](N=C(N)N)[C@@H](O)[C@@H]3N=C(N)N)O[C@@H](C)[C@]2(O)C=O)O[C@@H](CO)[C@H](O)[C@H]1O
inactive: outcome [1] | outcome [2] | outcome [3] | outcome [4] | outcome [5] | outcome [6]

CN[C@H](CC(C)C)C(=O)N[C@H]1C(=O)N[C@@H](CC(N)=O)C(=O)N[C@H]2C(=O)N[C@H]3C(=O)N[C@H](C(=O)N[C@@H](C(=O)O)c4cc(O)cc(O)c4-c4cc3ccc4O)[C@H](O)c3ccc(c(Cl)c3)Oc3cc2cc(c3O[C@@H]2O[C@H](CO)[C@@H](O)[C@H](O)[C@H]2O[C@H]2C[C@](C)(N)C(O)[C@H](C)O2)Oc2ccc(cc2Cl)[C@H]1O (stereo not given in full)
inactive: outcome [1] | outcome [2] | outcome [3] | outcome [4] | outcome [5] | outcome [6]

CC(C)c1nc(N(C)S(C)(=O)=O)nc(-c2ccc(F)cc2)c1/C=C/C(O)CC(O)CC(=O)O (stereo not given)
inactive: outcome [1] | outcome [2] | outcome [3] | outcome [4] | outcome [5] | outcome [6]

CC(C)CN(C[C@@H](OP(=O)(O)O)[C@H](Cc1ccccc1)NC(=O)O[C@H]1CCOC1)S(=O)(=O)c1ccc(N)cc1
inactive: outcome [1] | outcome [2] | outcome [3] | outcome [4] | outcome [5] | outcome [6]

CC(C)[C@H](N)C(=O)OCC(CO)OCn1cnc2c(=O)[nH]c(N)nc21 (stereo not given in full)
inactive: outcome [1] | outcome [2] | outcome [3] | outcome [4] | outcome [5] | outcome [6]

Cc1noc(NS(=O)(=O)c2ccc(N)cc2)c1C
inactive: outcome [1] | outcome [2] | outcome [3] | outcome [7] | outcome [4] | outcome [8] | outcome [9] | outcome [5] | outcome [6]

CN/C(=C\[N+](=O)[O-])NCCSCc1csc(CN(C)C)n1
inactive: outcome [1] | outcome [2] | outcome [3] | outcome [7] | outcome [4] | outcome [8] | outcome [9] | outcome [6]

C=CC(N)CCC(=O)O (stereo not given)
inactive: outcome [1] | outcome [2] | outcome [3] | outcome [4] | outcome [5] | outcome [6]

COc1cc(Br)c(C[N+]2(CCOCCC3CCC4CC3C4(C)C)CCOCC2)cc1OC (stereo not given)
inactive: outcome [1] | outcome [2] | outcome [3] | outcome [4] | outcome [5] | outcome [6]

C[C@@H]1[C@H](O)[C@@H](C)/C=C/C=C\C=C\C=C\C=C\C=C\C=C\[C@H](O[C@@H]2O[C@H](C)[C@@H](O)[C@H](N)[C@@H]2O)C[C@@H]2O[C@](O)(C[C@@H](O)C[C@@H](O)[C@H](O)CC[C@@H](O)C[C@@H](O)CC(=O)O[C@H]1C)C[C@H](O)[C@H]2C(=O)O (stereo in doubt)
inactive: outcome [1] | outcome [2] | outcome [3] | outcome [4] | outcome [5] | outcome [6]

CC[C@H]1OC(=O)[C@H](C)[C@@H](O[C@H]2C[C@@](C)(OC)[C@@H](O)[C@H](C)O2)[C@H](C)[C@@H](O[C@@H]2O[C@H](C)C[C@H](N(C)C)[C@@H]2O)[C@](C)(O)C[C@@H](C)CN(C)[C@H](C)[C@@H](O)[C@]1(C)O
inactive: outcome [2] | outcome [7] | outcome [8] inactive [Channel type: confirmation] | outcome [9] | outcome [5]
active: AC50 [1] 2.51 µM | AC50 [3] 2.52 µM | AC50 [6] 2.51 µM

Nc1ccc(C(=O)O)c(O)c1
inactive: outcome [1] | outcome [2] | outcome [3] | outcome [7] | outcome [4] | outcome [8] | outcome [9] | outcome [5] | outcome [6]

Nc1nc(NC2CC2)c2ncn([C@@H]3C=C[C@@H](CO)C3)c2n1
inactive: outcome [1] | outcome [2] | outcome [3] | outcome [4] | outcome [5] | outcome [6]

CCC(=O)OC(OP(=O)(CCCCc1ccccc1)CC(=O)N1C[C@H](C2CCCCC2)C[C@H]1C(=O)O)C(C)C (stereo not given in full)
inactive: outcome [1] | outcome [2] | outcome [3] | outcome [4] | outcome [5] | outcome [6]

C[N+](C)(C)CC(O)CC(=O)[O-] (stereo not given)
inactive: outcome [1] | outcome [2] | outcome [3] | outcome [7] | outcome [4] | outcome [8] | outcome [9] | outcome [6]

CO/N=C(\C(=O)N[C@@H]1C(=O)N2C(C(=O)O)=C(C[N+]3(C)CCCC3)CS[C@H]12)c1csc(N)n1
inactive: outcome [1] | outcome [2] | outcome [3] | outcome [4] | outcome [5] | outcome [6]

CNNCc1ccc(C(=O)NC(C)C)cc1
inactive: outcome [1] | outcome [2] | outcome [3] | outcome [7] | outcome [4] | outcome [8] | outcome [9] | outcome [6]

NS(=O)(=O)c1cc(Cl)c(Cl)c(S(N)(=O)=O)c1
inactive: outcome [1] | outcome [2] | outcome [3] | outcome [4] | outcome [6]

CCC[C@@H]1C[C@@H](C(=O)N[C@@H]([C@H]2O[C@H](SC)[C@H](O)[C@@H](O)[C@H]2O)[C@H](C)Cl)N(C)C1
inactive: outcome [1] | outcome [2] | outcome [3] | outcome [4] | outcome [6]

CCCCC[C@H](O)/C=C/[C@@H]1[C@H]2C/C(=C/CCCC(=O)O)O[C@H]2C[C@H]1O
inactive: outcome [1] | outcome [2] | outcome [3] | outcome [4] | outcome [6]

COc1cc(C)c(/C=C/C(C)=C/C=C/C(C)=C/C(=O)O)c(C)c1C
inactive: outcome [1] | outcome [2] | outcome [3] | outcome [4] | outcome [6]

C[N+]1(C)[C@@H]2CC(OC(=O)C(O)(c3cccs3)c3cccs3)C[C@H]1[C@@H]1O[C@@H]12 (stereo not given in full)
inactive: outcome [1] | outcome [2] | outcome [3] | outcome [4] | outcome [6]

Clc1ccc2c(c1)C(c1ccccc1)=NCc1nncn1-2
inactive: max response [10] 5.88% | outcome [1] | outcome [2] | outcome [3] | outcome [4] | outcome [5] | outcome [6]

CC(C)C[C@H](CN)CC(=O)O
inactive: max response [10] 2.29% | outcome [1] | outcome [2] | outcome [3] | outcome [4] | outcome [5] | outcome [6]

CCCCC(=O)N(Cc1ccc(-c2ccccc2-c2nn[nH]n2)cc1)[C@@H](C(=O)O)C(C)C
inactive: outcome [1] | outcome [2] | outcome [3] | outcome [4] | outcome [5] | outcome [6]

NC(=O)[C@@H]1CCCN1C(=O)[C@H](Cc1cnc[nH]1)NC(=O)[C@@H]1CCC(=O)N1
inactive: outcome [1] | outcome [2] | outcome [3] | outcome [4] | outcome [6]

C[C@@H]1O[C@@H]1P(=O)(O)O
inactive: outcome [1] | outcome [2] | outcome [3] | outcome [4] | outcome [5] | outcome [6]

OCC(S)CS (stereo not given)
inactive: outcome [1] | outcome [2] | outcome [3] | outcome [4] | outcome [5] | outcome [6]

O=C1Nc2ccc(Cl)cc2C(c2ccccc2Cl)=NC1O (stereo not given)
inactive: max response [10] 16.1% | outcome [1] | outcome [2] | outcome [3] | outcome [4] | outcome [5] | outcome [6]
